Potency and affinity values are given separately. A number with no mark means an inactive call. How the calls were made is not given here.
Further: 0% is about no effect.

The conditions of the test: Ebola virus entry assay, green fluorescence channel.
Consider `Nc1ccc(S(=O)(=O)NC(=O)c2ccccc2)cc1`, for which the efficacy is -38.1%. As for `COc1c2occc2c(OC)c2c(=O)cc(C)oc12`, the figure is 13.6%; as for `Oc1cccc(O)c1`, -18.5%; as for `COc1ccc(O)cc1`, 18.3%. With `Cc1ccc(S(=O)(=O)NC(=O)NC2CCCCC2)cc1` the figure was -18.8%; with `COc1cc2nc(Cl)nc(N)c2cc1OC`, -33.8%. Regarding `CC(C)(C)NCC(O)COc1cccc2c1C[C@H](O)[C@H](O)C2` (some centres undefined), the efficacy is 21.3%. Regarding `CC(C)COC(=O)c1ccc(N)cc1`, the efficacy was 8.42%. In the case of `O=C(NC(Cc1cc(=O)[nH]c2ccccc12)C(=O)O)c1ccc(Cl)cc1` (centres undefined), the efficacy was -33.1%. As for `OC1(c2ccc(Cl)cc2)CCNCC1`, the figure is 19.8%. As for `O=C1O[C@H](CO)[C@@H](O)[C@H](O)[C@H]1O`, the figure is 24.7%.

In the case of `NC[C@H]1O[C@H](O[C@H]2[C@H](O[C@@H]3O[C@H](CO)[C@@H](O)[C@H]3O)C(O)[C@H](N)C[C@@H]2N)[C@H](N)[C@@H](O)[C@@H]1O` (some centres undefined), the efficacy was -16%. As for `CCN1CCCC1CN` (centres undefined), the figure is -12.7%. As for `CCc1cc2c(s1)-n1c(C)nnc1CN=C2c1ccccc1Cl`, the figure is 22%; as for `CC(C)Cc1ccc(C(C)C(=O)O)cc1` (centres undefined), 17.8%.

With `CCN(CC)CCOC(=O)c1ccc(N)cc1`, the efficacy is -27.3%. `CS(=O)(=O)c1ccc([C@@H](O)[C@@H](CF)NC(=O)C(Cl)Cl)cc1`: the efficacy was -18.1%. On to `CNC[C@H](O)c1cccc(O)c1`, for which the efficacy was -23.9%. With `C#C[C@]1(O)CC[C@H]2[C@@H]3CCC4=CC(=O)CC[C@]4(C)[C@H]3CC[C@@]21C` the figure was -17.3%. As for `CC(=O)[C@@]1(O)CC[C@H]2[C@@H]3C[C@H](C)C4=CC(=O)C=C[C@]4(C)[C@@]3(F)[C@@H](O)C[C@@]21C`, the figure is -18.9%; as for `CSCC[C@H](NC(=O)[C@H](Cc1c[nH]c2ccccc12)NC(=O)CCNC(=O)OC(C)(C)C)C(=O)N[C@@H](CC(=O)O)C(=O)N[C@@H](Cc1ccccc1)C(N)=O`, 9.45%. As for `CCS(=O)(=O)c1ccc(OC)c(C(=O)OC)c1`, the figure is 18.9%; as for `NC(=O)NC1NC(=O)NC1=O` (centres undefined), -19.2%; as for `Cc1onc(-c2ccccc2)c1-c1ccc(S(N)(=O)=O)cc1`, 21%.

Regarding `COc1cc2c(cc1OC)CN(C(=O)[C@H](C)N[C@@H](CCc1ccccc1)C(=O)O)[C@H](C(=O)O)C2`, the efficacy is -27.9%. With `O=c1[nH]c(=O)n([C@H]2C[C@H](O)[C@@H](CO)O2)cc1I` the figure was -7.83%. As for `Nc1ccc([N+](=O)[O-])c(C(F)(F)F)c1`, the figure is -37.2%; as for `Cc1nc([N+](=O)[O-])cn1-c1ccc([N+](=O)[O-])cc1`, -13.8%; as for `CC(=O)NC(=O)c1ccccc1O`, -28.5%.

With `CCOc1ccc2nc3cc(N)ccc3c(N)c2c1`, the efficacy was 18.4%. On to `CCCCC(O)/C=C(C)/C=C/C=C/C(=O)N1CCCC1=O` (centres undefined), for which the efficacy was -13.9%.

With `NC(=O)CS(=O)C(c1ccccc1)c1ccccc1` (centres undefined), the efficacy is -20.1%. With `CN1CCN(c2c(F)cc3c(=O)c(C(=O)O)cn4c3c2SCC4)CC1`, the efficacy is -11.6%.

Regarding `C/C(=C(\CCO)SS/C(CCO)=C(\C)N(C=O)Cc1cnc(C)nc1N)N(C=O)Cc1cnc(C)nc1N`, the efficacy was -13%. As for `CN(C)[C@@H]1C(=O)C(C(N)=O)=C(O)[C@@]2(O)C(=O)C3=C(O)c4c(O)cccc4C[C@H]3C[C@@H]12`, the figure is 167%; as for `COc1cc2c3cc1Oc1cc(ccc1O)C[C@@H]1c4c(cc(OC)c(O)c4Oc4ccc(cc4)C[C@@H]3N(C)CC2)CC[N+]1(C)C`, -16.5%; as for `CCN(CC)C(=O)c1ccc(O)c(OC)c1`, 13.1%. Take `O=C1OC2(c3ccccc31)c1cc(Br)c(O)c(Br)c1Oc1c2cc(Br)c(O)c1Br`: the efficacy was 23.8%. As for `CC(C)Cc1ccc(CC(=O)O)cc1`, the figure is -19.8%.

These data come from PubChem BioAssay (NCATS).
